ALDH1A1 block = inhibitors of human aldehyde dehydrogenase 1A1. Purified ALDH1A1, NADH fluorescence, propionaldehyde substrate. Potency, µM (doses to about 75.3 µM), without a hit: top-dose activity, negative = inhibition, hits mostly inhibitors. 220,000 compounds, 7.3% hits. AID 1030;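 further: potency means the concentration at half of the fitted maximal effect; plate controls were no enzyme wells and a reference inhibitor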
PNC assembly inh = perinucleolar compartment assembly inhibition. PC3M PTB-GFP, PNC prevalence imaging, 16 h; hits give low values. activity change (PNC), negative = inhibition, % at 10 µM. 140,000 compounds, 3.1% hits;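 active means readout at or below -70, meaning at least 70% loss of cells showing the perinucleolar compartment, a nuclear body marking cancer cells; inconclusive means readout between -30 and a set limit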;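 further: plate controls were DMSO wells for no effect and camptothecin positive control wells for full effect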
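PC3M cells stably expressing PTB-GFP, 750–1000 cells/well, treated 16 h at 37 °C with compound (23 nl of library stock), in duplicate. After paraformaldehyde fixation and Hoechst stain, imaged at 20x; PNC prevalence scored by image analysis.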
HPGD block = HPGD (human) dehydrogenase inhibition | Potency, µM, without a hit: top-dose activity change, negative = inhibition, hits mostly inhibitors | 150,000 compounds, 4.3% hits | P15428 | purified HPGD, NADH fluorescence kinetic, PGE2 substrate; further: potency means the concentration at half of the fitted maximal effect
Target sequence (P15428 whole entry, looked up): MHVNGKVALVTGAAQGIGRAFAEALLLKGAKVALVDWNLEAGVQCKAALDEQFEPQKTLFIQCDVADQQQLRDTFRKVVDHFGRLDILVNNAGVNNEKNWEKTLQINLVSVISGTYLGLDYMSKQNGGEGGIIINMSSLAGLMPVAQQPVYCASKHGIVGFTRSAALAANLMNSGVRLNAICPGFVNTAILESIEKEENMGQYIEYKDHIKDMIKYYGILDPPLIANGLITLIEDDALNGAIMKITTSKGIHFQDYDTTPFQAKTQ
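NADH formation kinetics: reaction with 30 uM PGE2 and 1 mM NAD+ (final), 20 nM enzyme, Tris-HCl pH 8 with Tween 20, after 15 min compound preincubation at room temperature. Fluorescence change, last versus first of five reads.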
* hit, by the source's call; ? = inconclusive; nt = no result given; [ ] = remark or other dose. In the library only some 11% were active in any assay of this set; here they are far more common. Unless noted, the call rests on the fitted dose curve; in most records, active means well fitted inhibition curve with a large enough effect (not every such curve was filed as active); inconclusive means small, poorly fitted or top-dose-only effect, or another doubt; inactive means no such curve, though single readings can be large or run the other way. Unless noted, on the % scale 0 is the no-effect control and ±100 the full control effect.

SMILES	ALDH1A1 block	PNC assembly inh	HPGD block
COc1ccccc1-n1c(SCC(=O)NC2CCCC2)nc2cccnc21	-3%	0	14µM*
COc1ccc(C2(CNC(=O)/C=C/c3ccco3)CCCC2)cc1OC	?	21	-22%
Cc1noc(NS(=O)(=O)c2ccc(N/C=C\C(=O)c3ccc(Br)cc3)cc2)c1C	-11%	nt	nt
Cc1ccc(C(=O)Nc2sc(C)c(-c3ccccc3)c2C(N)=O)cc1[N+](=O)[O-]	10µM*	30	25µM*
COc1ccc(NC(=O)CN2CCC(C)CC2)c([N+](=O)[O-])c1	?	19	-9%
COc1cc(OC)cc(-c2nnc(SCC(=O)N3CCCCC3)o2)c1	-14%	-26	25µM*
O=C(/C=C/c1ccccc1)N1CCC(Cc2ccccc2)CC1	6%	-3	nt
CNc1ncnc2c1ncn2[C@H]1C[C@H](O)[C@@H](CO)O1	8%	nt	nt
COc1ccc(CN2CCN(C(=O)CC(C)C)CC2)c(OC)c1OC	-8%	22	6%
CCNc1nc(NC(C)C)nc(N(C#N)Cc2ccccc2)n1	1.8µM*	?	-11%
CCOc1nc(C#N)nc(N2CCCCC2)n1	?	7	-13%
Cc1noc(C)c1-c1ccc2ncnc(NCc3cccnc3)c2c1	1%	nt	nt
Cc1cc(C)cc(NC(=O)C(=O)NCCCN2CCOCC2)c1	12%	nt	nt
CC(C)NC(=O)c1cc(-c2ccco2)on1	-13%	?	-30%
CCOC(=O)N1CCN(Cc2cn[nH]c2-c2cc3ccccc3o2)CC1	8%	nt	nt
CCOc1ccc(NC(=S)N(CC)Cc2ccccc2)cc1	5%	nt	nt
Cc1cc(-c2csc(NCc3ccccc3)n2)c(C)n1C	20µM*	nt	nt
CCNc1nc(N)nc(Oc2ccc(OCc3ccccc3)nn2)n1	-5%	29	-21%
O=C(CN1C(=O)COc2ccccc21)N(Cc1ccccc1)Cc1ccccn1	?	?	-12%
COc1ccc(Oc2ncc3nc(-c4cn(C)c5ccccc45)c(=O)n(C4CC4)c3n2)cc1	7%	nt	nt
COc1ccc(C(=O)NC(=S)Nc2ccccc2N2CCOCC2)cc1Br	?	-10	-17%
O=C(COc1ccccc1[N+](=O)[O-])Nc1ccc2c(c1)OCO2	-15%	nt	nt
CC(NC(=O)CCSc1nc(-c2ccc3c(c2)OCO3)cc(C(F)(F)F)n1)c1ccccc1 (stereo unspecified)	?	11	?
COC(=O)c1c(C)oc2ccc(OC(=O)c3cccs3)cc12	-6%	25	-18%
CCOc1ccc(C2c3c(oc4ccccc4c3=O)C(=O)N2c2ccc(C)cn2)cc1OC (stereo unspecified)	-5%	0	-20%
SMILES	ALDH1A1 block	PNC assembly inh	HPGD block
COC(=O)c1ccc(C2C(C(=O)OC(C)C)=C(C)N=C3SCCC(=O)N32)cc1 (stereo unspecified)	-9%	-90*	-15%
O=C(C1=C(O)C(=O)N(c2ncccn2)C1c1ccc(Cl)cc1)c1ccco1 (stereo unspecified)	?	54	-13%
Fc1ccc(NCc2n[nH]c(=S)n2Cc2ccccc2)cc1	-4%	nt	nt
COc1cc(C(=O)NC(C)Cc2cccs2)cc(OC)c1OC (stereo unspecified)	0%	nt	nt
CCCCC[C@H](O)/C=C\[C@H]1[C@H](C/C=C\CCCC(=O)O)[C@@H](O)C[C@H]1O (tested in a mixture with another compound)	-4%[20.9 µM]	nt	?
CCOC(=O)c1[nH]cnc1C(=O)Nc1ccccc1OC	-9%	nt	nt
Cc1ccc(SCC(=O)N(Cc2nc(-c3ccccc3)no2)C(C)C)cc1	25µM*	23	5%
CCOc1cc(S(=O)(=O)NCc2ccccn2)ccc1Cl	-3%	-24	-3%
CCc1ccc2[nH]c3nc(SCc4nnc(-c5ccc(C)cc5)o4)nnc3c2c1	2%	29	-12%
O=C(NCCNc1ccc([N+](=O)[O-])cc1C(F)(F)F)c1ccccc1	10µM*	?	-26%
CC(C)CC(NC(=O)c1ccc(Cl)cc1)C(=O)O (stereo unspecified)	19%	?	-3%
COc1ccccc1-c1ccc(NC2CCCCC2)nn1	-5%	108	7.1µM*
Cc1nnsc1C(=O)Nc1cccc(Cl)c1Cl	5%	-22	-5%
COc1ccc2cc3cc(C(=O)NCC4COc5ccccc5O4)oc3nc2c1 (stereo unspecified)	?	17	?
Cc1ccc(S(=O)(=O)C2(C(=O)N3CCCC(C)C3)CC2)cc1 (stereo unspecified)	1%	53	25µM*
Cn1cnnc1Sc1nc2ccccc2nc1NS(=O)(=O)c1ccccc1	6%	?	-18%
C[Si](C)(C)C#Cc1ccccc1NC(=S)Nc1ccccc1	13µM*	nt	?
Cc1cccc(C)c1OCc1nnc(NC(=O)CSc2ccc(Cl)cc2)s1	5%	8	-12%
COc1ccc(CSc2nnnn2-c2ccccc2)cc1	11µM*	35	-9%
CCN(CC)c1ccc(/C=N/N2CCN(Cc3ccccc3)CC2)c(O)c1	?	60	-16%
COc1ccc(-n2c3nc4ccccc4nc3c3c(=N)oc(C)nc32)cc1	?	?	-14%
O=C(CSc1nc2ccccc2c(=O)n1-c1ccc(F)cc1)Nc1ccc(N2CCOCC2)cc1	-7%	-29	-1%
C/C(=N/NC(=O)CNc1ccc(C)cc1)c1ccc(Cl)cc1	?	18	-9%
Nc1nc(N)nc(-c2ccc(Oc3ccccc3)cc2)n1	-15%	79	-27%
CCOC(=O)c1c(NC(=O)CSc2nnnn2-c2ccc(OC)cc2)sc(C)c1C	1µM*	-6	2.8µM*
SMILES	ALDH1A1 block	PNC assembly inh	HPGD block
O=C(Nc1cccc(F)c1)N1CC2(CCN(C(=O)c3ccco3)CC2)C1	11µM*	nt	-10%
CCCn1c2c(c(O)c(C(=O)Nc3ncccc3O)c1=O)CCCC2	5.6µM*	?	nt
Cc1nc2ccccc2n1S(=O)(=O)N(C)C	6%	?	-3%
O=C(N/N=C/c1ccc(O)cc1)c1[nH]c2ccc(Br)cc2c1-c1ccccc1	?	-5	-17%
COc1ccc(C(O)(c2ccccc2OC)C(CN2CCOCC2)c2ccccc2)cc1 (stereo unspecified)	7%	nt	nt
Cc1nc2ccccc2c(=O)n1NC(=O)c1c(O)c2c(n(CC(C)C)c1=O)CCCC2	-12%	-94*	-16%
O=C(c1ccccc1F)N1CCN(c2ccc([N+](=O)[O-])c3ncccc23)CC1	?	?	0%
Cn1ncc2c(Nc3cccc(C(=O)O)c3)ncnc21	13µM*	67	-18%
CCCn1c2c(c(O)c(C(=O)NCc3ccccc3)c1=O)CCCC2	?	61	-15%
COc1ccc(/C=N/OC(=O)Nc2ccccc2)cc1[N+](=O)[O-]	-39%	23	-4%
Cc1ccc(Nc2nc(C)cs2)cc1	2%	nt	nt
CSc1ccc(C(=O)C2CCCN(C(=O)c3ccsc3)C2)cc1 (stereo unspecified)	5µM*	nt	nt
COC(=O)CN1CC(=O)N(c2ccccc2)C1=S	3%	nt	nt
CN1CCC(=NNC(=O)C(=O)Nc2ccccc2)CC1	3%	11	3%
CSC(=O)CC(=O)NC(=O)c1ccccc1	-8%	-3	-12%
Cc1cc(C)c2ccc(=S)[nH]c2n1	3.5µM*	nt	nt
C/C(=N\N=C\c1ccc(N(C)C)cc1)c1cccc([N+](=O)[O-])c1	?	34	-10%

From PubChem BioAssay
